The record followed here is PubChem BioAssay AID504727 (Broad Institute, 2011).

SMILES strings stand for the structures. Values joined by “and” are separate entries in the source; they are usually repeats but may differ in a detail not shown here. Equal values may be shown once. Unmarked numbers belong to inactive results. Active and inactive are the calls of the source.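 Rule for the calls: active = fitted half-maximal concentration AC50 at or below ten times the highest valid tested dose, with signal falling as DNA is displaced (actives reach about 34 µM in these data); inconclusive = flat fit at moderate signal loss, or poor fit quality; inactive = the rest, including signal rising instead of falling.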

This assay is described as follows: acridine orange-DNA binding displacement – biochemical, fluorescence polarization, cherry-picked samples, set 2, artefact control for KSHV LANA DNA-binding inhibitor project, dose response (AID 504727).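 For activity change, negative = DNA displacement: 0% = median of neutral control wells and -100% = mitoxantrone positive control wells.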 The following applies: series mostly up to 35 µM; activity change, negative = DNA displacement: at the top concentration.
Take `Cc1cc(NS(=O)(=O)c2ccc(Nc3nc(-c4sc(N)nc4C)cs3)cc2)no1`: the “activity change, negative = DNA displacement” value (“activity change” for short) is 11.1%.
Same read-out and setting: as for `C=CCNC(=O)c1cn(CC)c2cc(N3CCN(C(=O)c4ccco4)CC3)c(F)cc2c1=O`, the figure is -5.64%; as for `COc1cccc(-c2cc(C(=O)N3CCN(S(=O)(=O)c4ccccc4)CC3)[nH]n2)c1`, -0.76%.
On the same count and under the same terms, the same measure for `CN(C)c1ccc(/C=C/C(=O)c2ccc(O)cc2)cc1[N+](=O)[O-]`: -4.37%; for `CCCc1nc(NCc2ccccn2)c2nnn(Cc3ccccc3F)c2n1`: -1.39%.
Same read-out and setting: the same measure for `Cc1cccc(N(Cc2ccccc2)C(=O)C2CCN(C(=O)c3ccccc3C)CC2)c1`: 1.55%.
`O=C1c2c(O)ccc(O)c2C(=O)c2c(NCCNCCO)ccc(NCCNCCO)c21`: the AC50 is 1.34 µM (active) and 2.32 µM (active).
`CN(Cc1cnc2nc(N)nc(N)c2n1)c1ccc(C(=O)NC(CCC(=O)O)C(=O)O)cc1` (configuration not stated): the “activity change” value was 2.09%.
The same measure, in the same setting: as for `COc1ccc(C(=O)c2ccsc2N)cc1`, the figure is 3.64%; as for `Cc1ccc(C(=O)c2coc3ccc(O)c(Cl)c23)cc1`, 2.25%; as for `Cc1ccc(NC(=S)N/C(=N/S(=O)(=O)c2ccccc2)c2ccccc2)cc1`, 0.102%.
On the same count and under the same terms, as for `CCN(CC)C(=O)C1c2ccccc2Oc2ccccc21`, the figure is -1.95%; as for `CCN(C(=O)COC(=O)c1ccc([N+](=O)[O-])o1)C1CCCCC1`, 0.36%.
On the same count and under the same terms, as for `CC(C)C(C(=O)O)N1C(=O)/C(=C/C=C/c2ccco2)SC1=S` (configuration not stated), the figure is 10.2%.
`O=C(NC1CCCCC1)c1cc([N+](=O)[O-])ccc1N1CCOCC1`: the “activity change” value is -1.73%.
For `COCCN(CCOC)Cc1c(O)ccc2c1O/C(=C\c1ccco1)C2=O`, the AC50 was 27.5 µM (active).
Take `COc1ccc(/C=C/C(=O)NC(=S)Nc2ccc(S(N)(=O)=O)cc2)cc1`: the “activity change” value was 1.61%.
